Measurements: PubChem BioAssay (NCI)
The panel holds about 79,000 compounds, 15% with a hit somewhere; the sample as a whole holds those more often. Cut-off read from the data, not from the text of the source: active = growth inhibition above about 70%; inactive = the rest. Where a SMILES comes first, the peptide text is derived from it. [ ]: non-standard residue; d: D form. ξ: configuration not given here. ξF = NC(Cc1ccccc1)C(=O)O

Experiments:
[1] = NCI Yeast Anticancer Drug Screen. Data for the rad50 strain (AID 155);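 note: 0% = growth of vehicle-only cultures of the same strain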; settings: S. cerevisiae rad50 strain growth inhibition; at 50.0 µM; hits give high values
Method in brief: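 Growth of the mutant yeast was measured after compound exposure and referenced to vehicle-treated cultures.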

[2] = NCI Yeast Anticancer Drug Screen. Data for the mec2-1 strain (AID 157); settings: S. cerevisiae mec2-1 strain, at 50.0 µM, hits give high values
Method in brief: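 Strain: mec2-1 (DNA repair/cell cycle alteration). Compound exposure, then growth measured; inhibition expressed relative to vehicle.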

[3] = NCI Yeast Anticancer Drug Screen. Data for the sgs1 mgt1 strain (AID 161);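 note: 0% = growth of cultures given vehicle only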; settings: S. cerevisiae sgs1 mgt1 strain, at 50.0 µM, hits give high values
Method in brief: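 Mutant yeast exposed to compound; growth scored against vehicle-only wells.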

[4] = NCI Yeast Anticancer Drug Screen. Data for the cln2 rad14 strain (AID 165);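 note: 0% = growth equal to vehicle treated cultures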; settings: S. cerevisiae cln2 rad14 strain, at 50.0 µM, hits give high values
Method in brief: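 Compounds are applied to the cln2 rad14 yeast strain, and growth is then compared with that of vehicle-treated cultures to give inhibition.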

[5] = NCI Yeast Anticancer Drug Screen. Data for the bub3 strain (AID 167); settings: S. cerevisiae bub3 mutant strain, at 50.0 µM, hits give high values
Method in brief: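 Whole-cell yeast assay. The mutant strain was incubated with compounds, and growth inhibition was determined by comparison with vehicle-treated cells.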

[6] = NCI Yeast Anticancer Drug Screen. Data for the mlh1 rad18 strain (AID 175); settings: S. cerevisiae mlh1 rad18 strain growth inhibition; at 50.0 µM; hits give high values
Method in brief: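 Read-out is yeast growth inhibition, calculated against vehicle-only controls. The compound was applied to a strain engineered with DNA damage repair alterations.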

Measured: growth inhibition

C=C(CC/C=C\CO)[Si](C)(C)C
inactive: [1] -10.5% | [2] -20.1% | [3] 1.05% | [4] 7.35% | [5] 9.95% | [6] -9.5%

CCOC(=O)c1c[nH]c2cc(Cl)cc(OC)c2c1=O
inactive: [1] -11.3% | [2] -5.6% | [3] -1% | [4] -32.9% | [5] -7.35% | [6] -17%

O=C(O)c1ccc2ccccc2c1C(=O)O
inactive: [1] 6.4% | [2] -1.6% | [3] 0.25% | [4] -6.55% | [5] -2.2% | [6] -1.7%

NC(Cc1ccccc1)C(=O)NCC(=O)O (stereo not given) (H-[ξF]-Gly-OH)
inactive: [1] -7.45% | [2] 8.65% | [3] -6.35% | [4] -26.4% | [5] -11.7% | [6] -12.3%

N#CC1CC=CCC1 (stereo not given)
inactive: [1] 19.4% | [2] 4.95% | [3] 0.35% | [4] 15.2% | [5] -12.9% | [6] -5.65%

O=C(Cl)c1cccc2c([N+](=O)[O-])cccc12
inactive: [1] -4.45% | [2] 2.95% | [3] -2.35% | [4] -44% | [5] -1.4% | [6] 11.8%

COC1/C=C/OC2(C)Oc3c(C)c(O)c4c(O)c(c5c(nc(-c6ccco6)n5-c5ccccc5)c4c3C2=O)NC(=O)/C(C)=C\C=C\C(C)C(O)C(C)C(O)C(C)C(OC(C)=O)C1C (stereo not given)
inactive: [1] -6.2% | [2] -13.8% | [3] -19.8% | [4] 14.2% | [5] -18.8% | [6] -22.7%

O=C1CC2C3CC(Br)C4C3CC2C14 (stereo not given)
inactive: [1] 4.95% | [2] -0.25% | [3] 1.75% | [4] 6.5% | [5] 7.2% | [6] 4.75%

Cc1nc2c(Cl)cc(Cl)cc2c(Cl)c1CCCl
inactive: [1] 29.9% | [2] 30.2% | [3] 49.5% | [4] 18.9% | [5] 39.6% | [6] 45.6%

CCCc1ncc(C[n+]2ccccc2C)c(N)n1
inactive: [1] 11.8% | [2] -15.1% | [3] 23.2% | [4] 25.4% | [5] 10.7% | [6] 8.25%

O=c1[nH]nc(-c2ccccc2)n1/N=C/c1ccncc1
inactive: [1] 21.7% | [2] 16.4% | [3] 15.4% | [4] 10.2% | [5] 17.6% | [6] 22.7%

CC1C=C(OC(=O)c2ccccc2)C(=O)C(n2cc(F)c(=O)n(C(=O)c3ccccc3)c2=O)O1 (stereo not given)
inactive: [1] 43.2% | [2] 47.3% | [3] 68.7% | [4] 0.1% | [5] -1.25% | [6] 15.6%

O=C(O/N=C(\c1ccccc1)C(Br)c1ccccc1)c1ccccc1 (stereo not given)
inactive: [1] -2.75% | [2] 10.2% | [3] 2.9% | [4] -2.05% | [5] 8.4% | [6] -2.55%

C/C(Nc1ccc(F)cc1)=C1/CCOC1=O
inactive: [1] 9.8% | [2] -17.9% | [3] -1.5% | [4] -43.5% | [5] 13.8% | [6] -11.5%

COc1ccc(-c2c(C(C)=O)c(-c3ccccc3)n(C3OC(CO)C(O)C(O)C3O)c(=S)c2C#N)cc1 (stereo not given)
inactive: [1] -17.7% | [2] -3.7% | [3] 6.6% | [4] 3.95% | [5] 1.3% | [6] 6.2%

CCCCCCCC[N+](C)(C)C
inactive: [1] -48.8% | [2] -44.5% | [3] -26.6% | [4] 11.5% | [5] -28.7% | [6] -39.8%

CCCCOC(=O)CC(C(=O)OCCCC)N1CCNCC1 (stereo not given)
inactive: [1] -0.05% | [2] -9.95% | [3] -4.15% | [4] -50.6% | [5] -1.2% | [6] -3.1%

CC1CCC23C1CC(CC(=O)C2(C)O)C3(C)C (stereo not given)
inactive: [1] 4.75% | [2] 6% | [3] 5.2% | [4] -49.4% | [5] -21.1% | [6] 5.05%

COc1cccc(NC(=O)CSc2nnc(-c3ccc(NC(C)=O)cc3)o2)c1
inactive: [1] -29.2% | [2] -15.5% | [3] -15.3% | [4] 6.15% | [5] -25.4% | [6] -16.9%

Cc1ccccc1NC(=O)c1ccccc1
inactive: [1] 1.35% | [2] 2.3% | [3] -5.6% | [4] -14.7% | [5] 5.85% | [6] 3.1%
